SMILES strings stand for the structures. Among all 39,000 compounds or so, about 3,300 (8.5%) were called active. The sample holds actives, similar compounds and a random draw of the others, so the mix is not that of the screen.

The test has as its system HepG2. Briefly: cytotoxicity call (relative viability < 0.9). The note with it: 10 µM.
Take `C[C@@H]1CCCCO[C@@H](CN(C)C(=O)c2ccccc2)[C@@H](C)CN([C@@H](C)CO)C(=O)c2cc(NC(=O)NC3CCCCC3)ccc2O1`: the cytotoxicity call was “inactive”.
As for `C[C@@H]1CCCCO[C@H](CN(C)C(=O)Nc2ccc(F)cc2)[C@@H](C)CN([C@@H](C)CO)C(=O)c2cc(NC(=O)Nc3ccc(C(F)(F)F)cc3)ccc2O1`, the entry is “inactive”; as for `O=C(N[C@H](c1ccc(Cl)cc1)c1ccsc1)C1CCN(Cc2ccc(Oc3ccccc3)cc2)CC1`, “inactive”.
The same measure for `C[C@@H]1CN([C@H](C)CO)C(=O)c2cc(NC(=O)C3CCCCC3)ccc2O[C@@H](C)CCCCO[C@@H]1CN(C)C(=O)Nc1cccc2ccccc12`: “active”.
Turning to `COc1cccc(NC(=O)N[C@H]2CC[C@H](CC(=O)N3CCN(C)CC3)O[C@H]2CO)c1`, the cytotoxicity call was “inactive”.
Take `C[C@@H]1CN([C@@H](C)CO)C(=O)c2cc(Br)cnc2O[C@@H]1CN(C)S(=O)(=O)c1ccccc1`: the cytotoxicity call is “inactive”.
`C[C@@H]1CN([C@@H](C)CO)C(=O)Cc2cc(NC(=O)Cn3cnnn3)ccc2O[C@H]1CN(C)C(=O)NC1CCCCC1`: the cytotoxicity call is “inactive”.
Take `CC(C)N1C[C@H](C)[C@@H](CN(C)Cc2ccc(Oc3ccccc3)cc2)Oc2c(NC(=O)c3ccncc3)cccc2C1=O`: the cytotoxicity call was “inactive”.
For the compound `C[C@H](CO)N1C[C@H](C)[C@@H](CN(C)Cc2ccc3c(c2)OCO3)OCCCC[C@H](C)Oc2ccc(NC(=O)CCC(F)(F)F)cc2C1=O`, the cytotoxicity call was “inactive”.
For `C[C@@H]1CCCCO[C@@H](CN(C)Cc2ccc3c(c2)OCO3)[C@H](C)CN([C@H](C)CO)C(=O)c2cc(NS(=O)(=O)c3ccc(F)cc3)ccc2O1`, the cytotoxicity call was “inactive”.
Take `C[C@H](CO)N1C[C@H](C)[C@H](CN(C)C(=O)c2ccncc2)OCCCC[C@H](C)Oc2ccc(NS(=O)(=O)c3ccc(Cl)cc3)cc2C1=O`: the cytotoxicity call was “inactive”.
Turning to `CC(=O)O[C@H]1[C@H](O)[C@H](O)[C@H](O[C@@H]2[C@@H](Oc3cc(O)c4c(=O)cc(-c5ccc(O)c(O)c5)oc4c3)O[C@@H](C(=O)O)[C@H](O)[C@@H]2O)O[C@@H]1C`, the cytotoxicity call was “inactive”.
As for `Cc1noc(C)c1NC(=O)Nc1cccc2c1O[C@H](CN(C)C(=O)NC(C)C)[C@H](C)CN([C@@H](C)CO)C2=O`, the cytotoxicity call is “inactive”.
The same measure for `COc1ccc([C@H]2CC=CC[C@H](C)Oc3ccccc3C(=O)N(C)[C@@H](Cc3ccccc3)C(=O)N2)c(OC)c1`: “inactive”; for `O=S1(=O)C[C@H](NCc2cccnc2)[C@@H](O)C1`: “inactive”; for `COc1cccc(S(=O)(=O)N(C)C[C@@H]2Oc3cc(C4=CCCC4)ccc3S(=O)(=O)N([C@@H](C)CO)C[C@H]2C)c1`: “inactive”.
With `C[C@@H]1CN([C@@H](C)CO)C(=O)c2cccc(NC(=O)Nc3ccccc3)c2O[C@@H]1CN(C)Cc1ccc(C(F)(F)F)cc1`, the cytotoxicity call was “inactive”.
`C[C@@H]1CCCCO[C@@H](CN(C)C(=O)Nc2cccc3ccccc23)[C@@H](C)CN([C@H](C)CO)C(=O)c2cc(NS(C)(=O)=O)ccc2O1`: the cytotoxicity call is “inactive”.
In the case of `COc1ccc(S(=O)(=O)Nc2ccc3c(c2)C(=O)N([C@H](C)CO)C[C@H](C)[C@H](CN(C)C(=O)CCC(F)(F)F)OCCCC[C@@H](C)O3)cc1`, the cytotoxicity call was “inactive”.
As for `Cc1cc(C(=O)Nc2cccc3c2O[C@@H](CN(C)Cc2ccccc2)[C@@H](C)CN([C@H](C)CO)C3=O)n(C)n1`, the entry is “inactive”.
For `C[C@@H]1CN([C@@H](C)CO)S(=O)(=O)c2ccc(C#Cc3ccncc3)cc2O[C@@H]1CN(C)C(=O)c1ccncc1`, the cytotoxicity call was “inactive”.
For `COc1cc2ncnc(Oc3cccc(NC(=O)Nc4cc(C(C)(C)C(F)(F)F)on4)c3)c2cc1OC`, the cytotoxicity call is “inactive”.
With `O=C(NCCCN1CCOCC1)Nc1ccc(Cc2ccc(NC(=O)NCCCN3CCOCC3)cc2)cc1`, the cytotoxicity call is “inactive”.
In the case of `C[C@@H]1CCCCO[C@@H](CN(C)S(=O)(=O)c2ccccc2)[C@H](C)CN([C@H](C)CO)C(=O)c2cc(NC(=O)Nc3ccc(F)cc3)ccc2O1`, the cytotoxicity call was “inactive”.
On to `CN[C@H]1CC[C@@H](c2ccc(Cl)c(Cl)c2)c2ccccc21`, for which the cytotoxicity call was “active”.
The same measure for `COc1cccc(S(=O)(=O)Nc2ccc3c(c2)OC[C@H](C)N(C(=O)Cc2cccnc2)C[C@H](C)[C@@H](OC)CN(C)C3=O)c1`: “inactive”; for `C[C@@H]1CN([C@@H](C)CO)C(=O)c2cccc(NC(=O)Nc3ccc(C(F)(F)F)cc3)c2O[C@@H]1CN(C)S(=O)(=O)c1ccc(F)cc1`: “inactive”.
The same measure for `O=C(N[C@@H](c1ccc(-c2ccccc2)cc1)c1cnccn1)C1CCN(Cc2ccc(Cl)c(Cl)c2)CC1`: “inactive”; for `CC(C)N=c1cc2n(-c3ccc(Cl)cc3)c3ccccc3nc-2cc1Nc1ccc(Cl)cc1`: “active”; for `COc1ccc(S(=O)(=O)N(C)C[C@H]2OCCCC[C@H](C)Oc3ccc(NC(=O)Nc4ccccc4)cc3C(=O)N([C@H](C)CO)C[C@@H]2C)cc1`: “inactive”.
The same measure for `CC(C)NC(=O)Nc1ccc2c(c1)C(=O)N([C@@H](C)CO)C[C@@H](C)[C@@H](CN(C)Cc1ccc(-c3ccccc3)cc1)O2`: “active”; for `C[C@H]1CN([C@@H](C)CO)C(=O)c2cc(NC(=O)Nc3ccccc3)ccc2O[C@@H]1CN(C)Cc1ccc(Cl)c(Cl)c1`: “inactive”; for `COc1ccc(NC(=O)Nc2ccc3c(c2)C(=O)N([C@H](C)CO)C[C@H](C)[C@H](CN(C)Cc2ccccc2)OCCCC[C@H](C)O3)cc1`: “active”.
Regarding `C[C@@H]1CCCCO[C@@H](CN(C)Cc2ccc(C(F)(F)F)cc2)[C@@H](C)CN([C@@H](C)CO)C(=O)c2cc(NC(=O)Nc3ccc(C(F)(F)F)cc3)ccc2O1`, the cytotoxicity call was “inactive”.
Regarding `C[C@H](CO)N1C[C@H](C)[C@H](CN(C)Cc2ccncc2)Oc2ccc(NC(=O)Nc3cccc4ccccc34)cc2CC1=O`, the cytotoxicity call was “active”.
In the case of `C[C@@H]1CCCCO[C@@H](CN(C)Cc2ccc(Cl)c(Cl)c2)[C@@H](C)CN([C@@H](C)CO)C(=O)c2cc(NS(=O)(=O)c3ccc(F)cc3)ccc2O1`, the cytotoxicity call was “inactive”.
As for `CN(C)Cc1ccc(O)c(CN(C)C)n1`, the entry is “inactive”.
For the compound `CC[n+]1oc(-c2ccccc2)cc1C`, the cytotoxicity call was “active”.
In the case of `NCc1ccc(C(=O)N2CCCCC2)cc1`, the cytotoxicity call was “inactive”.
The same measure for `C[C@@H]1CN([C@H](C)CO)S(=O)(=O)c2ccc(C#C[C@@H](C)O)cc2O[C@H]1CN(C)C(=O)c1ccccc1`: “inactive”; for `C[C@@H]1CN([C@H](C)CO)C(=O)c2c(c3ccccc3n2C)-c2ccccc2CO[C@H]1CN(C)Cc1ccc(Oc2ccccc2)cc1`: “inactive”; for `C[C@@H]1CCCCO[C@H](CN(C)S(=O)(=O)c2cccs2)[C@@H](C)CN([C@H](C)CO)C(=O)c2cc(NS(=O)(=O)c3ccc(Cl)cc3)ccc2O1`: “inactive”.
`C[C@H](CO)N1C[C@H](C)[C@@H](CN(C)C(=O)Nc2ccc3c(c2)OCO3)Oc2ccc(NC(=O)C3CC3)cc2CC1=O`: the cytotoxicity call was “inactive”.
Take `COc1ccc(S(=O)(=O)Nc2ccc3c(c2)C(=O)N([C@@H](C)CO)C[C@@H](C)[C@H](CN(C)C(=O)Nc2c(C)noc2C)OCCCC[C@@H](C)O3)cc1`: the cytotoxicity call is “inactive”.
Turning to `C[C@@H]1CN([C@H](C)CO)C(=O)CCCn2cc(nn2)CO[C@@H]1CN(C)C(=O)c1ccc(N2CCN(C)CC2)cc1`, the cytotoxicity call is “inactive”.
With `O=C(Nc1ccc2c(c1)[C@@H]1C[C@@H](CC(=O)N3CCc4ccccc4C3)O[C@@H](CO)[C@@H]1O2)C1CCOCC1`, the cytotoxicity call is “inactive”.
Take `C[C@@H]1CCCCO[C@H](CN(C)S(C)(=O)=O)[C@H](C)CN([C@@H](C)CO)C(=O)c2cc(N(C)C)ccc2O1`: the cytotoxicity call was “inactive”.
As for `CC(C)[C@H]1C(=O)N[C@@H](CCCNC(=N)N)C(=O)NCC(=O)N[C@@H](CC(=O)O)C(=O)N[C@H](Cc2ccccc2)C(=O)N1C`, the cytotoxicity call is “active”.
The same measure for `C[C@@H]1CN([C@H](C)CO)C(=O)c2cc(C#CC(C)(C)O)cnc2O[C@H]1CN(C)Cc1cccc(C(=O)O)c1`: “inactive”; for `C[C@@H]1CCCCO[C@@H](CN(C)Cc2ccc(C(F)(F)F)cc2)[C@@H](C)CN([C@@H](C)CO)C(=O)c2cc(NC(=O)Nc3ccccc3)ccc2O1`: “inactive”.
As for `NC(=CS(=O)(=O)Cc1ccc(F)cc1)NO`, the entry is “active”; as for `C[C@@H]1CN([C@@H](C)CO)C(=O)Cc2cc(NC(=O)NC3CCCCC3)ccc2O[C@H]1CN(C)S(C)(=O)=O`, “active”; as for `CC(C)NC(=O)N(C)C[C@@H]1OCCCC[C@H](C)Oc2ccc(NC(=O)Nc3ccc(C(F)(F)F)cc3)cc2C(=O)N([C@@H](C)CO)C[C@@H]1C`, “active”.
Regarding `C[C@@H]1CN([C@H](C)CO)C(=O)c2cc(NC(=O)NC3CCCCC3)ccc2O[C@@H](C)CCCCO[C@H]1CN(C)Cc1ccccc1`, the cytotoxicity call is “inactive”.
As to `C[C@H]1CN([C@@H](C)CO)C(=O)c2cc(NS(=O)(=O)c3ccc(F)cc3)ccc2O[C@H]1CN(C)C(=O)Nc1cccc2ccccc12`, the cytotoxicity call was “inactive”.
Consider `COc1ccc(S(=O)(=O)N(C)C[C@@H]2Oc3ccc(NS(=O)(=O)c4cn(C)cn4)cc3CC(=O)N([C@@H](C)CO)C[C@@H]2C)cc1`, for which the cytotoxicity call is “inactive”.
Turning to `CC1(C)C=Cc2cc3ccc(=O)oc3cc2O1`, the cytotoxicity call is “inactive”.
As for `Cc1ccc(S(=O)(=O)Nc2cccc3c2O[C@H](CN(C)Cc2ccc(Cl)c(Cl)c2)[C@H](C)CN([C@H](C)CO)C3=O)cc1`, the cytotoxicity call was “inactive”.
The same measure for `CC(C)c1c(O)ccc2c1CC[C@H]1C(C)(C)CCC[C@]21C`: “active”.
With `O=C(C[C@H]1C[C@@H]2c3cc(NS(=O)(=O)c4ccc(F)cc4)ccc3O[C@@H]2[C@@H](CO)O1)NCc1ccc(Oc2ccccc2)cc1`, the cytotoxicity call was “active”.
The same measure for `CNC(=O)c1c(F)cccc1Nc1nc(Nc2cc3c(cc2OC)CCN3C(=O)CN(C)C)nc2[nH]ccc12`: “active”; for `C[C@H](CO)N1C[C@H](C)[C@@H](CN(C)C(=O)Nc2cccc3ccccc23)OCCCC[C@H](C)Oc2ccc(NS(=O)(=O)c3cn(C)cn3)cc2C1=O`: “inactive”.
As for `Cc1ccc(S(=O)(=O)N(C)C[C@H]2OCCCC[C@@H](C)Oc3ccc(NC(=O)Nc4ccc(C(F)(F)F)cc4)cc3C(=O)N([C@@H](C)CO)C[C@@H]2C)cc1`, the entry is “active”.
The same measure for `COc1cc(OC)c(NC(=O)Cn2c(=O)n(-c3ccc(CC(=O)NC[C@H]4CCCO4)cc3)c(=O)c3ccccc32)cc1Cl`: “inactive”; for `Cc1ccc2c(c1)C(=O)C[C@@H](c1ccc(Cl)cc1Cl)O2`: “inactive”; for `O=C1c2ccc3c4c(ccc(c24)C(=O)N1CCCCO)C(=O)N(CCCCO)C3=O`: “active”.
Turning to `COC(=O)C(CCCN1C(=O)c2ccccc2C1=O)(NC(C)=O)c1nn[nH]n1` (stereo not given), the cytotoxicity call was “active”.
Consider `C=CCC[C@H](Cc1ccc(F)cc1)C(=O)OC[C@@H](NC(=O)[C@H](CC=C)CC(=O)N(CCO)Cc1ccccc1)C(C)(C)C`, for which the cytotoxicity call is “inactive”.
With `C[C@@H]1CN([C@H](C)CO)C(=O)c2cccc(NC(=O)C3CC3)c2O[C@@H]1CN(C)S(=O)(=O)c1ccc(F)cc1`, the cytotoxicity call was “inactive”.
Consider `COc1ccc(S(=O)(=O)Nc2ccc3c(c2)C(=O)N([C@H](C)CO)C[C@H](C)[C@H](CN(C)S(=O)(=O)c2cn(C)cn2)O3)cc1`, for which the cytotoxicity call is “inactive”.
As for `O=C(C[C@@H]1C[C@@H]2c3cc(NC(=O)Nc4ccccc4)ccc3O[C@@H]2[C@H](CO)O1)NCCN1CCCCC1`, the entry is “inactive”; as for `C[C@H]1CN([C@@H](C)CO)C(=O)c2cccc(NC(=O)C3CC3)c2O[C@H]1CN(C)S(=O)(=O)c1ccccc1`, “inactive”; as for `C[C@H](CO)N1C[C@H](C)[C@H](CN(C)C(=O)NC2CCCCC2)Oc2c(NC(=O)C3CCOCC3)cccc2C1=O`, “inactive”.
On to `C[C@@H]1CCCCO[C@@H](CN(C)Cc2ccc(Cl)c(Cl)c2)[C@H](C)CN([C@@H](C)CO)C(=O)c2cc(NC(=O)Cc3ccccc3)ccc2O1`, for which the cytotoxicity call is “active”.
As for `O=C(O)CNC(=O)C1CCC1`, the entry is “inactive”.
